Source: PubChem BioAssay (National Center for Advancing Translational Sciences (NCATS))
Rows were chosen to be rich in hits. Some 21% of all compounds tested hit in one or more screens of this group.
Pf growth 96h: inhibits malaria parasite growth, 96 h; P. falciparum luciferase reporter growth, 96 h; Potency, µM (series often up to 28.7 µM), most hits filed as inhibitors; 320,000 tested, 6.9% active; AID 504834; active = well fitted inhibition curve with a large enough effect; inconclusive = small, poorly fitted or top-dose-only effect, or another doubt; inactive = no such curve, though single readings can be large or run the other way
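Erythrocytes infected with luciferase-expressing P. falciparum were dispensed at 2% hematocrit and 0.05% parasitemia (final), then incubated with compounds 96 hours at 37 C in 5% CO2. Luminescence after detection reagent addition reported growth.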
Shiga toxin inh: inhibitors of Shiga toxin in Vero cells. Vero cells, Shiga toxin protein synthesis inhibition reporter. inhibition, % at 38.7 µM. 290,000 tested, 9.2% active. AID 2315; in the data active = inhibition mostly above about 28%, no sharp cut-off; inactive = mostly below about 43%
Pf growth 48h: inhibits P. falciparum growth in the first generation, 48 h; 310,000 tested, 5.9% active; Potency, µM (highest dose often 28.7 µM), hits mostly inhibitors; P. falciparum luciferase growth in erythrocytes, 48 h; active = well fitted inhibition curve with a large enough effect; inconclusive = small, poorly fitted or top-dose-only effect, or another doubt; inactive = no such curve, though single readings can be large or run the other way
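Parasite viability was followed by luminescence of a genomically integrated firefly luciferase. Cultures held 0.1% parasitemia at 2% hematocrit (final), incubated under 5% CO2 at 37 C.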
SARS PLpro yeast: inhibitors of SARS-CoV papain-like protease in yeast. Potency, µM (top dose mostly 32.9 µM), most hits filed as activators. S. cerevisiae expressing SARS-CoV PLpro, growth rescue. 330,000 tested, 0.19% active. AID 485353; also: nearly all actives have a fitted effect of over 55% in size
CHX counter: counter-screen for Shiga toxin inhibitors: cycloheximide protein synthesis inhibition; cell reporter, cycloheximide protein synthesis inhibition counterscreen; AID 2314; 300,000 tested, 12% active; max response, %; in the data active = max response mostly above about 13%, no sharp cut-off; inactive = mostly below about 14%; also: read at 38.3 µM for the half of the compounds with a filed dose
NS1 inh: blocks influenza NS1 protein function; Potency, µM (titrated, usually from 46.1 µM); 270,000 tested, 0.4% active; AID 2326; also: actives are rising curves; nearly all actives have a fitted effect of over 50% in size
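OD600 was taken as the measure of yeast growth restored by compound in an NS1-expressing S. cerevisiae strain. Cells had been washed out of glucose medium and diluted 1:100 into galactose -URA medium, pH 6.0.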
Of the large screens only hits and unclear results are named; the others gave an inactive call. Unless noted, calls follow the shape of the full dose curve.

CCN(CC)S(=O)(=O)c1cc(NC(=O)C(C)N2CCc3ccccc32)ccc1C (stereo unspecified)	Pf growth 96h 10µM, Pf growth 48h inconclusive (no result: NS1 inh)
O=C(COC(=O)C1CCN(c2ccc(C(F)(F)F)cn2)CC1)Nc1ncc(Cl)cc1Cl	none (no result: Shiga toxin inh, CHX counter, NS1 inh)
S=P(C1CCCCC1)(C1CCCCC1)[C@H](c1cccnc1)N1CCCC1	none (no result: Pf growth 96h, Shiga toxin inh, Pf growth 48h, SARS PLpro yeast, CHX counter)
Cc1cc(C)c(S(=O)(=O)N2CCCCC2)c(C)c1N(C)S(=O)(=O)c1ccc(Cl)cc1	Pf growth 96h inconclusive, Pf growth 48h 9.3µM
Oc1cc(NCCN2CCOCC2)cc2cccnc12	Pf growth 96h inconclusive, Pf growth 48h 4.7µM (no result: Shiga toxin inh, CHX counter, NS1 inh)
O=C(Nc1ccc(NC(=O)c2ccccc2Cl)nc1)c1ccco1	Shiga toxin inh 69, CHX counter 17
Cc1ccc(C(C(=O)NCc2ccco2)N(C(=O)CNC(=O)c2cccs2)c2c(C)cc(C)cc2C)cc1 (stereo unspecified)	Pf growth 48h inconclusive, CHX counter 29
COc1cccc(-c2nc(-c3ccc(NC(=O)Cc4ccccc4OC)cc3)no2)c1	Shiga toxin inh 43, Pf growth 48h inconclusive, CHX counter 22
Cc1cccc(C)c1NC(=O)CN(C)C(C)C(=O)Nc1ccccc1-c1ccccc1 (stereo unspecified)	Pf growth 96h inconclusive, Pf growth 48h inconclusive (no result: NS1 inh)
CCc1ccc(OC(=O)Nc2ccccc2)cc1	CHX counter 13
O=c1c2ccccc2oc2cc(NCCCn3ccnc3)ccc12	Shiga toxin inh 23.6, CHX counter 23.8
Nc1nc(NCCCN2CCOCC2)nc(NCc2ccccc2)c1[N+](=O)[O-]	Pf growth 96h inconclusive, Pf growth 48h inconclusive
COC(=O)c1ccn(Cc2ccccc2Cl)n1	Pf growth 96h inconclusive, Shiga toxin inh 63, CHX counter 44 (no result: NS1 inh)
Cc1c(C(=O)N/N=C/c2ccc(N3CCOCC3)cc2)nc2ccccn12	Pf growth 48h inconclusive
COc1ccccc1C(=O)NCC(=O)N/N=C/c1cc(Br)ccc1OC(=O)/C=C\c1ccco1	Pf growth 96h inconclusive
CC(CCc1ccccc1)NC(=O)Cn1cccc1C(=O)c1ccccc1 (stereo unspecified)	none
N/C(CSc1ccccn1)=N\OCc1c(Cl)cccc1Cl	Shiga toxin inh 44.9
O=C1C=C(c2cc(F)ccc2F)C[C@@H](c2ccc(F)cc2)C1	Pf growth 96h inconclusive, Pf growth 48h 2.33µM (no result: Shiga toxin inh, CHX counter, NS1 inh)
Cc1cccc(OCCCC(=O)Nc2ccc(S(=O)(=O)Nc3nccs3)cc2)c1C	Pf growth 96h 3.7µM
Cc1cc(N2CCCCC2)n2ncc(-c3ccc(Cl)cc3)c2n1	CHX counter 29 (no result: Pf growth 48h)
CCOc1ccc(NC(=O)c2ccc(CNc3c(NC4CCCCC4)c(=O)c3=O)cc2)cc1	none (no result: Pf growth 48h)
COc1ccccc1CCC(=O)Nc1ccc(OC)c(S(=O)(=O)N2CCCCC2)c1	Pf growth 96h inconclusive, Pf growth 48h inconclusive (no result: Shiga toxin inh, CHX counter, NS1 inh)
Cc1ccccc1C(=O)NCCCNC(=O)c1cnccn1	Pf growth 96h inconclusive
Cc1cc(Cl)ccc1C1=CC(=O)C[C@H](c2ccc(F)cc2)C1	Pf growth 96h inconclusive, Pf growth 48h inconclusive (no result: Shiga toxin inh, CHX counter, NS1 inh)
Cc1cc(NC(=O)CSc2nnc(-c3ccccc3)o2)no1	Pf growth 96h 12µM, Pf growth 48h inconclusive (no result: NS1 inh)
O=C(Nc1ccncc1)Nc1ccccn1	Pf growth 96h 8.28µM
Cc1cc(NC(=O)CSc2ccc3nnc(-c4ccccc4)n3n2)no1	Pf growth 48h 2.6µM
CC(=O)Nc1cccc(C(=O)OCC(=O)NNC(=O)c2ccc([N+](=O)[O-])cc2)c1	none (no result: Shiga toxin inh, CHX counter, NS1 inh)
COc1ccc(N(CC(=O)NCCC2=CCCCC2)S(=O)(=O)c2c(C)[nH]c(=O)[nH]c2=O)cc1	none
CCC(=O)c1c(NCCc2ccccc2)cc(C)oc1=O	Pf growth 96h inconclusive
O=C(Nc1ccc(N2CCN(C(=O)c3ccccc3)CC2)c(Cl)c1)c1ccco1	Pf growth 48h 8.3µM
O=C(O)C(O)C(O)c1nc2ccccc2[nH]1 (stereo unspecified)	none (no result: NS1 inh)
CCc1cc2c(SCC(=O)O)ncnc2s1	none
Cc1ccc(S(=O)(=O)N(C)c2ccc(OC(=O)CN3C(=O)NC4(CCCC4)C3=O)cc2)cc1C	none (no result: Shiga toxin inh, CHX counter, NS1 inh)
O=C(CSc1nnc(-c2csc3c2CCCC3)o1)Nc1ccccc1	Shiga toxin inh 55, CHX counter 58 (no result: Pf growth 48h)
O=S(=O)(c1cccs1)N1CCC2(CC1)OCCO2	Pf growth 96h 13µM, Pf growth 48h inconclusive
COCCNC(=S)N/N=C/c1ccc(OCc2ccc(C(=O)OC)cc2)cc1	none
COc1ccccc1CCC(=O)Nc1ccc2c(c1)CN(Cc1ccc(CO)o1)CC2	Pf growth 96h inconclusive, Pf growth 48h 13µM
CC(C)C[C@H]1CN=C(Nc2ccccc2)N1CCc1cccc(F)c1	none (no result: Pf growth 96h, Shiga toxin inh, Pf growth 48h, CHX counter, NS1 inh)
Nc1nc(NCCc2ccccc2)nc(NCc2ccccc2)c1[N+](=O)[O-]	Pf growth 96h inconclusive, Pf growth 48h 9.3µM
CC(C)C(=O)N1CCN(c2ccc(NC(=O)c3ccco3)cc2Cl)CC1	Pf growth 96h inconclusive, Pf growth 48h 9.3µM
CC1CCCCN1C(=O)C(=O)c1cn(CC(=O)N2CCCCCC2)c2ccccc12 (stereo unspecified)	Pf growth 96h 13µM, Pf growth 48h inconclusive
CCOc1ccc(NS(=O)(=O)c2ccc(C(=O)NCC(c3ccc(OC)cc3)N3CCCC3)cc2)cc1 (stereo unspecified)	Pf growth 96h 13.1µM, Pf growth 48h 13.1µM (no result: Shiga toxin inh, CHX counter, NS1 inh)
Cc1ccc(-c2cnn3c(N4CCOCC4)cc(C)nc23)cc1	Shiga toxin inh 108, CHX counter 68
CCOc1ccc(NC(=O)c2nc(S(=O)(=O)Cc3ccccc3F)ncc2Cl)cc1	none (no result: Pf growth 96h, Pf growth 48h, SARS PLpro yeast, NS1 inh)
CCN(CC)C(=O)Oc1ccc2ccccc2c1Br	Shiga toxin inh 75.7, CHX counter 25.4 (no result: NS1 inh)
CCCCN(C)C1CCN(C(=S)Nc2cccc(SC)c2)CC1	Pf growth 96h inconclusive (no result: NS1 inh)
CN(c1ccc(C(=O)Nc2ccccc2C(F)(F)F)cc1)S(C)(=O)=O	Pf growth 96h inconclusive, Shiga toxin inh 40.9
Nc1nc(NCCN2CCOCC2)nc(NCc2ccccc2)c1[N+](=O)[O-]	Pf growth 96h 8.3µM, Pf growth 48h 6.6µM
O=C(COc1cccc2cccnc12)NNC(=O)Nc1ccccc1	none
CC(C)CCNC(=O)C1CCC(=O)N1CCc1ccccc1 (stereo unspecified)	none
Cc1cccc(C(=O)NNC2=CC(=O)CC(C)(C)C2)c1O	Shiga toxin inh 65, CHX counter 16
CC(C)CNC(=O)c1ccc(Cl)c(Cl)c1	none (no result: SARS PLpro yeast)
CCN(CCCCN1C(=O)c2ccccc2C1=O)c1ccc2c(c1)C(=O)N(C)C2=O	none (no result: Pf growth 96h, Pf growth 48h)
O=c1c2ccccc2oc2ccc(NCCCN3CCOCC3)cc12	Shiga toxin inh 43.3, CHX counter 35.6
